Data as given in ChEMBL document CHEMBL3988442, “University of Dundee, Small-Polar-MMV Screening Library” (2021).
For some assays here: Entries with a potency or affinity are not part of this list.

Legend:
Set-up in all cases: scale not given: direction of the effect not stated beside the values
[1] = biological target: Protein translocase subunit SecA (Escherichia coli (strain K12)) (UniProt P10408); test: Assay to Identify E. coli SecA ATPase Inhibitors; type: functional; conditions: 30 µM
[2] = biological target: T1, Ubiquitin-activating enzyme e1, putative (Leishmania donovani (strain BPK282A1)) (UniProt E9BSI1); test: Leishmania donovani Ubiquitin Activating Enzyme (LdE1); type: functional; conditions: 30 µM
T1 sequence (whole entry): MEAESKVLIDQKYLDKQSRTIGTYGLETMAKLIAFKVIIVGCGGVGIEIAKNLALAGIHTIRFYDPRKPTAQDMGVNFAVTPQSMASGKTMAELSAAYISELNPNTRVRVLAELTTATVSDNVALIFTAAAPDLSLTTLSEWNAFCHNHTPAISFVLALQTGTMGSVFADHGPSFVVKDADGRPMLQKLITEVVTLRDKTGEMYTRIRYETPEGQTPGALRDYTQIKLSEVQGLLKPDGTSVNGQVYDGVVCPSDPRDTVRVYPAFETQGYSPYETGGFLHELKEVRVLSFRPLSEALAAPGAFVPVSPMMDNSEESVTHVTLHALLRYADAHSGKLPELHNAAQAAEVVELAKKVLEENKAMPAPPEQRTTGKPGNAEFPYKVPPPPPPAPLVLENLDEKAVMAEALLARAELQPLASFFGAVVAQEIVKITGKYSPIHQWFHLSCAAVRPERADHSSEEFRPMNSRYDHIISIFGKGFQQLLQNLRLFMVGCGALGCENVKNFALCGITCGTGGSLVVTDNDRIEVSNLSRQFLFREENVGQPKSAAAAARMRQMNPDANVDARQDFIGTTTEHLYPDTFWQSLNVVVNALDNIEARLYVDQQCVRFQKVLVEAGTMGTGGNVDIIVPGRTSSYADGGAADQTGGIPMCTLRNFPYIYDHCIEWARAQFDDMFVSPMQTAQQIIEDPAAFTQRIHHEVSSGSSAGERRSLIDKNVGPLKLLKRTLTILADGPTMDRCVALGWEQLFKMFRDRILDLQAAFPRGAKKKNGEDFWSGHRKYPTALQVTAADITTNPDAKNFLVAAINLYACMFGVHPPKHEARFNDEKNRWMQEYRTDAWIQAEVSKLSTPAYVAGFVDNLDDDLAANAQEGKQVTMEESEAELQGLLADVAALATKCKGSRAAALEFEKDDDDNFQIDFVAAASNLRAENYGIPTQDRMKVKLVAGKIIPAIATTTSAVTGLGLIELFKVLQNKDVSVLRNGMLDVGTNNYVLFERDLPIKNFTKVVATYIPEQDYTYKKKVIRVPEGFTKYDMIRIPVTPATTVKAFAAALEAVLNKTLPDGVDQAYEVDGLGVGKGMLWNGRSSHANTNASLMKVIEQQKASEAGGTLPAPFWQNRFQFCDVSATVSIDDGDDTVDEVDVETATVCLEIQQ

[3] = biological target: AMP-activated protein kinase, AMPK (Homo sapiens) (UniProt P54646+O43741+P54619+Q9UGJ0+Q9Y478+Q13131+Q9UGI9); test: AMP-dependent Kinase enzyme assay. An in vitro enzyme assay that detects ADP turnover that is directly proportional to AMPK activity. This uses naive AMPK that is activated during the assay with MK-8722; type: functional; conditions: 30 µM
[4] = biological target: Sialic acid-binding Ig-like lectin 9 (Homo sapiens) (UniProt Q9Y336); test: Hs-Siglec9 ALPHAscreen SOP 20170721; conditions: 10 µM
Sequence of Sialic acid-binding Ig-like lectin 9 (Homo sapiens) (Q9Y336 whole entry): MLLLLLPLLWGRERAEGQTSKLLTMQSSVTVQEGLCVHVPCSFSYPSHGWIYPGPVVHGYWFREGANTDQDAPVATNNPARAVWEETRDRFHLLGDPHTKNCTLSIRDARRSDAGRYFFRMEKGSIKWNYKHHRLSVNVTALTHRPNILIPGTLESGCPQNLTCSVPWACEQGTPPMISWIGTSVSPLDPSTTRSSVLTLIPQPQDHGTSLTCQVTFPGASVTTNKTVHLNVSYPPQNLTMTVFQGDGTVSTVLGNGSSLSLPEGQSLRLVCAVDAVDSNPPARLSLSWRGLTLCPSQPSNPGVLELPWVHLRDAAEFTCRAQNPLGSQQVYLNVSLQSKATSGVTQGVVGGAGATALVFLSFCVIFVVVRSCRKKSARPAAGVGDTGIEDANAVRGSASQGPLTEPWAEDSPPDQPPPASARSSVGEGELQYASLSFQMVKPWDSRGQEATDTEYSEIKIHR

[5] = test system: Trypanosoma cruzi; test: Trypanosoma cruzi phosphomannomutase and mannose-1-phosphate guanylyltransferase assay; type: functional; conditions: 10 µM
[6] = biological target: T2, Arginase-2, mitochondrial (Homo sapiens) (UniProt P78540); test: in vitro enzyme assay to detect the production of urea directly proportional to the activity of Arginase II; type: functional; conditions: 33.3 µM; also: in the data most compounds retested in dose-response had high values
T2 sequence (whole entry): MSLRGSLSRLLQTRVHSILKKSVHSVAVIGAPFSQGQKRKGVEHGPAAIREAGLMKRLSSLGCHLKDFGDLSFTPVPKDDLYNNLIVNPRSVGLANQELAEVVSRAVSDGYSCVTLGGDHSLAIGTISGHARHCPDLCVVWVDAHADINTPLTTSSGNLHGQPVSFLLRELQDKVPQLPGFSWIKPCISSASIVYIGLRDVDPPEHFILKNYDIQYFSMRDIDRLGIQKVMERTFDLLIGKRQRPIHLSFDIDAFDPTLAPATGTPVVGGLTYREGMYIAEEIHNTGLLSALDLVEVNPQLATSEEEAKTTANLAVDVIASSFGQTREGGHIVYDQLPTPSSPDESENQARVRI

[7] = biological target: T3, Proteasome subunit beta (Trypanosoma cruzi) (UniProt O96673); test: Trypanosoma cruzi proteasome chymotrypsin-like activity (TcProtChymo) assay.; also: in the data most compounds retested in dose-response had high values; type: functional; conditions: 9.37 µM
T3 sequence (whole entry): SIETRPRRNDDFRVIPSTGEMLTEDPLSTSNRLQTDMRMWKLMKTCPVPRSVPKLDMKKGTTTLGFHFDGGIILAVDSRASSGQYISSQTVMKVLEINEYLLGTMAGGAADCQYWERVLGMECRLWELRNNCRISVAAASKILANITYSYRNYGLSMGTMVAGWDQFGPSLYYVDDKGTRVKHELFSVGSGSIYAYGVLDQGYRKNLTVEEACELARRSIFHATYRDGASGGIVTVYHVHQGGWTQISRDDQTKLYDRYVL

[8] = organism: Homo sapiens; test: To identify inhibition of the IFN signalling (Jak-Stat) pathway via expression of an eGFP reporter gene under the control of an IFN-stimulated response element (ISRE) containing MxA promoter.; type: functional; conditions: 30 µM
[9] = biological target: T4, Tyrosyl-tRNA synthetase, putative (Trypanosoma cruzi (strain CL Brener)) (UniProt Q4DSP6); test: Trypanosoma cruzi tyrosyl tRNA synthetase (TcYRS) _High Tyrosine SOP; type: functional; conditions: 30 µM; also: in the data most compounds retested in dose-response had high values
T4 sequence (whole entry): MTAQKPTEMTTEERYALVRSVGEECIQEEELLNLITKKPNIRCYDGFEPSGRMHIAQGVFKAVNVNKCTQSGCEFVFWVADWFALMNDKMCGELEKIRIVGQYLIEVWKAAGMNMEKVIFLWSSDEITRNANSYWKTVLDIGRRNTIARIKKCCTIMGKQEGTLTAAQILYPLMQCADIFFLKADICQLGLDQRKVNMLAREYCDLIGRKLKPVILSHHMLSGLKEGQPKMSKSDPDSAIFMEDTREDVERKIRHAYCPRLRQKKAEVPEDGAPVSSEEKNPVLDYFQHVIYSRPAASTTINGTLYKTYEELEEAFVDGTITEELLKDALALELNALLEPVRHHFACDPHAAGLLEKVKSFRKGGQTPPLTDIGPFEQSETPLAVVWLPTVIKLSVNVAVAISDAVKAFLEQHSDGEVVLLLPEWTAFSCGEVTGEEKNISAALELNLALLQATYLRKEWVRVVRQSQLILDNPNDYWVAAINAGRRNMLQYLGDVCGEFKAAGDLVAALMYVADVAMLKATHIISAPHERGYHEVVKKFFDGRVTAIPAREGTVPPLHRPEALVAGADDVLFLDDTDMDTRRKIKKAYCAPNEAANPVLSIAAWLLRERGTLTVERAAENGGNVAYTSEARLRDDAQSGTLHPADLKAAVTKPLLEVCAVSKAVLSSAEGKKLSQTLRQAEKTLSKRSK

[10] = biological target: T4, Tyrosyl-tRNA synthetase, putative (Trypanosoma cruzi (strain CL Brener)); test: Trypanosoma cruzi tyrosyl tRNA synthetase (TcYRS) SOP; type: functional; conditions: 30 µM
[11] = biological target: Chromo domain-containing protein 1 (Saccharomyces cerevisiae (strain ATCC 204508 / S288c) (Baker's yeast)) (UniProt P32657); test: ScCHD-1 Enzyme Inhibition Assay; type: functional; conditions: 30 µM; also: in the data most compounds retested in dose-response had high values
Sequence of Chromo domain-containing protein 1 (Saccharomyces cerevisiae (strain ATCC 204508 / S288c) (Baker's yeast)) (P32657 whole entry, the tested form may be a part): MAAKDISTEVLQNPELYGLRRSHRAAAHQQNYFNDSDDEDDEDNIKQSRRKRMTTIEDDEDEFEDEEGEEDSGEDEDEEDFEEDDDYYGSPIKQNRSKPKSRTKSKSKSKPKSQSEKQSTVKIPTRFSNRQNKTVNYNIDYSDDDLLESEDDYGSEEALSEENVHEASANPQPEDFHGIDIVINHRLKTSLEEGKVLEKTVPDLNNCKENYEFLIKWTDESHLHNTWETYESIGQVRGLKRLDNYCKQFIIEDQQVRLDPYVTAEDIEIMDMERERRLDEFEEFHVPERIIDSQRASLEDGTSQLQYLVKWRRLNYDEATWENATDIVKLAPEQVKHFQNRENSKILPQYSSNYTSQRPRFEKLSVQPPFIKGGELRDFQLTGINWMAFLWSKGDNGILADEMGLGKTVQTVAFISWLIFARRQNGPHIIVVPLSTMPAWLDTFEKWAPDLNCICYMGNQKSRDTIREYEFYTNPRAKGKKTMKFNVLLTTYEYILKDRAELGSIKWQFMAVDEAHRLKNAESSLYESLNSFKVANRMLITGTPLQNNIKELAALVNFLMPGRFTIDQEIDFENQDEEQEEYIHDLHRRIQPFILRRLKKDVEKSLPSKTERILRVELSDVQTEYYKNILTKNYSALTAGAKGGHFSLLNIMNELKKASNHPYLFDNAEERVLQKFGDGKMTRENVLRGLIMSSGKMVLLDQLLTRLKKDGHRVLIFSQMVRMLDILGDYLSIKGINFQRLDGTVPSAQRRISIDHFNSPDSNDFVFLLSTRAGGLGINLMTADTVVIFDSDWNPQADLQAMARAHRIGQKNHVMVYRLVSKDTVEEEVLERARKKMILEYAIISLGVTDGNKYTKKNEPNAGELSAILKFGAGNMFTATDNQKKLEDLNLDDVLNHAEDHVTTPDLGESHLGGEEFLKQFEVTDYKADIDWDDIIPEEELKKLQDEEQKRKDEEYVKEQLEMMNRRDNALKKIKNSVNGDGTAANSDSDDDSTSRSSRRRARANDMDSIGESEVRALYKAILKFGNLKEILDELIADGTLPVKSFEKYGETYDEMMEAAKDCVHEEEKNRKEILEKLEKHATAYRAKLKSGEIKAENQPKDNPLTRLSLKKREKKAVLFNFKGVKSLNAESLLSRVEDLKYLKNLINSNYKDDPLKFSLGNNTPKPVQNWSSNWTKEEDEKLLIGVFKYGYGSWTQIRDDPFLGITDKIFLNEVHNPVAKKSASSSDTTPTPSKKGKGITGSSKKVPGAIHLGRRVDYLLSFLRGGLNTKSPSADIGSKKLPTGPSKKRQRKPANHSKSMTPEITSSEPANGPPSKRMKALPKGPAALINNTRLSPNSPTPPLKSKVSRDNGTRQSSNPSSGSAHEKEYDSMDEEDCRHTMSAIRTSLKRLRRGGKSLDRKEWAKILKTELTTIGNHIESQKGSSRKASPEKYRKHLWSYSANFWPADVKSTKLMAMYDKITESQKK

Sequence of Protein translocase subunit SecA (Escherichia coli (strain K12)) (P10408 whole entry): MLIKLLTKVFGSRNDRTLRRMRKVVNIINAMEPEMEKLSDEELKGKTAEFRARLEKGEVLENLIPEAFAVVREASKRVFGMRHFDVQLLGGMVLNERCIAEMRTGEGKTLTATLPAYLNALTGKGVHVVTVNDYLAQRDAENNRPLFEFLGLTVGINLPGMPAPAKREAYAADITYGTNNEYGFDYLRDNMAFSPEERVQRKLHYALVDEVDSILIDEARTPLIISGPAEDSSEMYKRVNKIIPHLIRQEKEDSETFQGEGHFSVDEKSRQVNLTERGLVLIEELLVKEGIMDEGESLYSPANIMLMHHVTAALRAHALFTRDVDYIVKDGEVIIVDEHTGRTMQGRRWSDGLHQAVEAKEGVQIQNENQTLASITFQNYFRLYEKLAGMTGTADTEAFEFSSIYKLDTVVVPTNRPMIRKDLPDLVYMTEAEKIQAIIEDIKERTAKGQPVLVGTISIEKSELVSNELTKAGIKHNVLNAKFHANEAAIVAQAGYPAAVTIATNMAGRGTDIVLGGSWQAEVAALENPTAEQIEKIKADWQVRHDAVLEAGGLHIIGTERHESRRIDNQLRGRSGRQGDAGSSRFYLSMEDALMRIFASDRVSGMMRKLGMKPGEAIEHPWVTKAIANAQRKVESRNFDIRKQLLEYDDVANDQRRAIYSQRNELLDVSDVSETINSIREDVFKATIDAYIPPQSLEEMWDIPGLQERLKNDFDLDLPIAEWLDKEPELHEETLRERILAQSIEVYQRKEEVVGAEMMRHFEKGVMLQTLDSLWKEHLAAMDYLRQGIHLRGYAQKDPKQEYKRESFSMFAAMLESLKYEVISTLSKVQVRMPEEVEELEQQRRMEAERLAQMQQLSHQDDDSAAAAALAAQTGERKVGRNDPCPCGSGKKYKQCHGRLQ

Row | Compound | Percent Effect [1] | Percent Effect [2] | Percent Effect [3] | Percent Effect [4] | Percent Effect [5] | Percent Effect [6] | Percent Effect [7] | Percent Effect [8] | Percent Effect [9] | Percent Effect [10] | Percent Effect [11]
1 | CCCSCC(=O)NS(=O)(=O)c1ccc2c(c1)OCCO2 | -2.66% | -2.63% | 5.73% | 7.23% | 1.5% | 3.45% | 2.34% | -0.713% | 1.47% | 0% | -4.12%
2 | c1cncc(CN2CCc3ncnc(C4CCOC4)c3CC2)c1 (configuration not stated) | 1.94% | 21.3% | 13.3% | -7% | -4.92% | 2.1% | 7.14% | 15.9% | 5.32% | 6.41% | -0.839%
3 | N#Cc1ccccc1OCCN1CCCC1Cn1cccn1 (configuration not stated) | -0.713% | -5.41% | -5.48% | 8.98% | 5.75% | -3.61% | -5.22% | -12.9% | 2.46% | 11.1% | -5.36%
4 | CCc1nnsc1C(=O)NCCn1nc2ccccn2c1=O | -5.54% | 18.9% | -7.77% | 20.2% | 5.66% | 4.25% | 8.8% | -0.849% | 6.93% | 18.3% | -9.16%
5 | Cn1ncc2c1C(COCC1CC1)CN(Cc1nccs1)C2 (configuration not stated) | -1.87% | 15.6% | -6.52% | 0.425% | 1.87% | 5.81% | 1.92% | 28.4% | 8.47% | 14.1% | -10.6%
6 | Cc1cccc(N2CCN(CCCNC(=O)c3nccn3C)CC2)c1 | -2.68% | 5.41% | -5.72% | -1.22% | 4.49% | 38.3% | 12.9% | 7.26% | 11.9% | 18.3% | -2.27%
7 | CN1CCN(c2cc(CCNC(=O)C3CCC3)nc(C3CC3)n2)CC1 | -1.04% | 12.2% | 4.69% | 0.557% | -4.74% | -0.232% | 14.2% | 15.8% | 4.3% | 9.09% | -9.84%
8 | NC(=O)CSCC(=O)N1CCc2cc(Cl)cc(Cl)c2C1 | -5.75% | 15.6% | 4.28% | 36.8% | 6.98% | -57.9% | 9.15% | -7.69% | 3.23% | 8.64% | -8.22%
9 | CCc1nc(CC(=O)Nc2cnn(CC3CCCO3)c2)cs1 (configuration not stated) | -2.62% | 8.11% | -12.1% | -2.05% | -0.965% | -1.43% | 7.59% | 0.276% | -4.76% | -2.44% | -1.6%
10 | COc1ccc(OCCNCCn2cccn2)cc1 | 1.21% | 1.27% | -2.53% | 10.8% | -1.95% | 7.1% | 6.69% | 6.41% | -1.04% | 2.53% | -1.82%
11 | COCCCNC(=O)CCn1nc(C)c2ccccc21 | -3.61% | 6.67% | 0.569% | 3.25% | -6.09% | -6.16% | 15% | 2.4% | 3.17% | 2.56% | -8.28%
12 | Cc1cnn(C2CCCN(C(=O)c3cn4cccnc4n3)C2)c1 (configuration not stated) | -4.17% | 8.11% | -11.5% | 17.1% | 1.04% | -6.01% | 1.62% | 7.34% | 7.39% | 16.1% | -12.7%
13 | Cc1ccc(-c2nnc(CN3CCOC(Cn4cccn4)C3)o2)cc1 (configuration not stated) | -4.11% | 10.1% | -1.13% | 4.66% | 0.661% | 3.42% | 7.45% | 4.27% | 2.46% | 11.4% | -5.6%
14 | O[C@]1(c2ccccn2)CC[C@@H]2CN(Cc3cccc4ncccc34)C[C@@H]21 | -4.41% | 9.46% | 11.8% | -7.79% | -1.38% | 0.696% | 21.4% | 21.9% | 9.68% | 9.09% | -13.1%
15 | N#Cc1ccc(C(=O)N2CC[C@H]3[C@@H]2CCC(=O)N3c2cccnc2)cc1 | -4.52% | 13.5% | 3.21% | -7.6% | -2.44% | 3.5% | 18.3% | -4.58% | 1.08% | 12.8% | -4.36%
16 | Cc1oc(-c2ccco2)nc1CC(=O)N1CCC(C(O)C(F)(F)F)CC1 (configuration not stated) | -2.39% | 0% | -2.68% | 2.74% | 6.76% | -4.42% | -5.58% | -30% | -0.952% | 9.41% | -13.1%
17 | COCCCNC(=O)N1CCCC(c2nncn2C)C1 (configuration not stated) | -5.16% | 2.63% | -3.92% | 8.87% | -3.46% | 0.36% | 7.87% | 5.55% | 0.493% | -6.17% | 2.53%
18 | Cc1nccc(N2CCC(=O)N(Cc3ccc(F)cc3)C(C(C)C)C2)n1 (configuration not stated) | -2.94% | 1.39% | 1.69% | -1.4% | -1.07% | -0.883% | 4.56% | -6.54% | 0% | 2.56% | 1.68%
19 | Cc1cccnc1NC(=O)CSc1ccc2c(c1)OCCO2 | -3.38% | -4.17% | -2.48% | -6.94% | -2.04% | -1.77% | 8.42% | 7.78% | 0% | -2.56% | -2.02%
20 | CC(C)c1nc2n(n1)CC(NCc1ncc(-c3ccccc3)o1)CC2 (configuration not stated) | -0.807% | 2.6% | -3.44% | 5.78% | 4.8% | 4.84% | 4.12% | 8.03% | 2.86% | 2.35% | -14.2%
21 | Cc1cc(C)n(CC2CN(Cc3cscn3)CCO2)n1 (configuration not stated) | -2.86% | 23.7% | -2.52% | -2.39% | 2.63% | -0.383% | 27.2% | -6.47% | 7.35% | 21.9% | -11.6%
22 | Cc1ccc(-c2cn[nH]c2C2CCCN(c3nccc(N)n3)C2)cc1 (configuration not stated) | -2.69% | 20.8% | 46.7% | 15.4% | 5.15% | -1.77% | 25.6% | 37.1% | 7.37% | 20.5% | 3.03%
